{"source": "PubChem BioAssay (NCATS)", "note": "Inconclusive results are not listed. Calls of active or inactive are those of the source. Calls come from the whole dose curve; as a rule, active = well fitted inhibition curve with a large enough effect; inconclusive = small, poorly fitted or top-dose-only effect; inactive = flat fitted curve, though single readings scatter. % is set by controls: 0 for no effect and ±100 for the full control effect; potency is the fitted concentration of half-maximal effect."}
{"test_system": "not listed separately", "test": "Drug repurposing screens with cells derived from glioblastoma tumor samples (AID 1345199); note: nearly all actives have a fitted effect of over 40% in size", "conditions": "GBM patient neurospheres viability, ATP luminescence, 48 h; tumour line A", "method_in_brief": "(§1)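 Four patient lines of CD133+ GBM neurospheres were screened at several concentrations; hits were retested in those lines plus three slower-growing GBM lines, using 48-hour treatment and ATP-based viability.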"}
{"smiles": "S=C1SCN(Cc2ccccc2)CN1Cc1ccccc1", "Potency": "11.2 µM (active)"}
{"smiles": "C=CCN1CCCC1CNC(=O)c1cc(S(N)(=O)=O)cc(OC)c1OC", "note": "(configuration not stated)", "Potency": "35.5 µM (active)"}
{"smiles": "CC(C)(C)NC[C@H](O)COc1ccccc1C1CCCC1", "Potency": "4.47 µM (active)"}
{"test_system": "astro", "test": "Drug repurposing screens with cells derived from glioblastoma tumor samples (AID 1345199); note: nearly all actives have a fitted effect of over 40% in size", "conditions": "viability, ATP luminescence, 48 h; series mostly up to 45.9 µM; activity, negative = cell killing: at the top concentration", "method_in_brief": "as §1"}
{"smiles": "NC(=O)[C@@H]1C[C@]2(NC(=O)NC2=O)c2cc(F)ccc2O1", "activity, negative = cell killing": "-18.2% (inactive)"}
{"smiles": "C[C@H](O)CN(C)C", "activity, negative = cell killing": "-20.3% (inactive)"}
{"smiles": "CNC(=O)[C@H](Cc1c[nH]c2ccccc12)NC(=O)[C@@H](CC(=O)NO)CC(C)C", "activity, negative = cell killing": "-16.2% (inactive)"}
{"smiles": "COc1cc(S(C)=O)ccc1-c1nc2ncccc2[nH]1", "note": "(configuration not stated)", "activity, negative = cell killing": "-9.61% (inactive)"}
{"smiles": "COc1ccc(-c2noc(CC(=O)O)c2-c2ccc(OC)cc2)cc1", "activity, negative = cell killing": "3.17% (inactive)"}
{"smiles": "C[C@H](NCCc1ccc(O)cc1)[C@H](O)c1ccc(O)cc1", "activity, negative = cell killing": "-17.5% (inactive)"}
{"smiles": "COc1c(O[C@@H]2O[C@H](CO)[C@@H](O)[C@H](O)[C@H]2O)cc2c(c1OC)-c1ccc(SC)c(=O)cc1[C@@H](NC(C)=O)CC2", "activity, negative = cell killing": "-17.8% [at 21.2 µM] (inactive)"}
{"smiles": "CC(C)(C)NCC(O)c1ccc(O)c(CO)n1", "note": "(configuration not stated)", "activity, negative = cell killing": "-2.65% (inactive)"}
{"smiles": "O=C(O)C1=C(CSc2nnnn2CS(=O)(=O)O)CS[C@@H]2[C@H](NC(=O)[C@H](O)c3ccccc3)C(=O)N12", "activity, negative = cell killing": "-7.07% (inactive)"}
{"smiles": "CC1CC(O)CC(C)(C)C1", "note": "(configuration not stated)", "activity, negative = cell killing": "-6.07% (inactive)"}
{"smiles": "CC1CCCCN1CCCOC(=O)c1ccccc1", "note": "(configuration not stated)", "activity, negative = cell killing": "-11.9% (inactive)"}
{"smiles": "Cc1cc(C)c(NC(=O)C[C@H](CC(=O)O)c2cccc3ccccc23)c(C(=O)N2CCC3(CCCC3)CC2)c1", "activity, negative = cell killing": "-13.1% (inactive)"}
{"smiles": "CC(C)CCC[C@@H](C)[C@H]1CC[C@H]2[C@@H]3CC[C@@H]4C[C@H](O)CC[C@]4(C)[C@H]3CC[C@]12C", "activity, negative = cell killing": "-8.95% (inactive)"}
{"smiles": "C=CCCCCCCCCC(=O)OC", "activity, negative = cell killing": "-14.8% (inactive)"}
